Screening data: PubChem BioAssay, ICCB-Longwood Screening Facility, Harvard Medical School
Sa helicase inh: inhibitors of S. aureus replicative helicase, primary screen, biochemical, fluorescence unwinding readout; replicative DNA helicase (DnaC/DnaB), Staphylococcus aureus; AID 485395, 2010; purified S. aureus helicase, fluorescence unwinding assay; 120,000 compounds, 0.05% hits; inhibition, % (test concentration not listed); in the data active means inhibition above about 25%, passing the limit was not always enough;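 further: 0% = mean of negative control wells and 100% = mean of positive control wells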
Sa growth 42C: S. aureus growth inhibition at 42 and 30 °C, primary screen, LtaS inhibitor project, RN4220, two temperatures; OD600, 20 h, 42 °C; hits give low values; relative growth, % (no concentration beside the values); 170,000 compounds, 0.53% hits; AID 720641, 2013;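 active means relative growth at most 50% at the other temperature and 20+ points below 30 °C, or under 10% at both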
Active calls of the source: *; x = no result shown; ! = not active in a repeat. Many of the other results were omitted from the sample, so hits are more common in it than they were.

SMILES | Sa helicase inh | Sa growth 42C
CC[C@@H]1OC(=O)C[C@H](O)[C@@H](C)[C@@H](O[C@@H]2O[C@H](C)[C@@H](O[C@H]3C[C@@](C)(O)[C@@H](O)[C@H](C)O3)[C@H](N(C)C)[C@H]2O)[C@@H](C=O)C[C@@H](C)C(=O)/C=C/C(C)=C\[C@@H]1CO[C@H]1O[C@@H](C)[C@H](O)[C@H](OC)[C@@H]1OC | x | -1.0*
C=CCn1c(SC(C)C(=O)N2CCCC2)nc2scc(C3CC3)c2c1=O (centres undefined) | 11 | 87
CCCNC(=O)c1ccc(C2SCCCS2)cc1 | 19 | 103
COc1ccc(C(=O)N2CCc3cc(OC)c(OC)cc3C2C)cc1 (centres undefined) | x | 105
O=S(c1c(F)c(F)c(F)c(F)c1F)c1c(F)c(F)c(F)c(F)c1F | 21 | 0.7*
CCOC(=O)c1cn2c3c(c(F)c(F)cc3c1=O)OCC2C (centres undefined) | -14 | 101
CSCc1nnc(NC(=O)c2ccc(S(=O)(=O)N(C)Cc3ccccc3)cc2)o1 | 6 | 2.4*
CC(=O)OCC1=C(C(=O)O)N2C(=O)[C@@H](NC(=O)Cc3cccs3)[C@H]2SC1 | x | -0.7*
CS(=O)(=O)C1=NN2C(=N)/C(=C\c3ccc(-c4ccc(Cl)cc4)o3)C(=O)N=C2S1 | -15 | 42
Cc1ccc(-c2csc(NC3OC(=O)c4ccccc43)n2)cc1C (centres undefined) | 9 | 116
CN1C(=O)/C(=C\C(=O)c2cccs2)c2ccccc21 | -11 | 2.9*
On1c(-c2ccccc2)cc2ccccc21 | 3 | 1.6*
Cc1[nH]n2c(=O)cc(-c3ccccc3)nc2c1-c1ccccc1 | -13 | 0.0*
Cn1ccnc1SCC(=O)Nc1ccc(S(N)(=O)=O)cc1 | 16 | 103
O=C1NN(c2ccccc2)C(=O)/C1=C/c1ccc(SC2CCCCC2)o1 | 22 | 92
CC(=O)NCCCc1nc2ccccc2[nH]1 | 2 | x
CS(=O)c1nc(-c2ccccc2)cc(C(F)(F)F)n1 (centres undefined) | 7 | -0.2*
COc1ccc(C(c2c(C)[nH]c3ccccc23)N2CCOCC2)cc1 (centres undefined) | 15 | 1.3*
O=C(O)CCN1C(=O)/C(=C/c2ccc(-c3ccccc3Cl)o2)SC1=S | -21 | x
O=c1oc2cc(Cl)c(O)c(Cl)c2s1 | 30 | 60
CCCCC(=O)NC(c1ccco1)c1cc(Cl)c2cccnc2c1O (centres undefined) | -25 | 20*
CCOC(=O)c1cnc2ccc(C(=O)OC)cc2c1NCCN(C)C | 12 | 103
O=S(=O)(c1ccc2ccccc2c1)N1CCN(Cn2[nH]c(-c3cccs3)nc2=S)CC1 | 21 | 42
Cc1ccsc1C=Nc1ccc(Cl)cc1C(=O)c1ccccc1 | 3 | 106
COc1ccc(-n2nnnc2SCSc2nnnn2-c2ccc(OC)cc2)cc1 | 8 | 117
SMILES | Sa helicase inh | Sa growth 42C
O=C(O)c1ccc(-c2cccc(C(F)(F)F)c2)o1 | -3 | 45*
CC1CCN(Cn2nc(-c3ccc4c(c3)OCO4)oc2=S)CC1 | -7 | 42*
CCn1cc(C(=O)O)c(=O)c2cc3c(cc21)OCO3 | x | 98
COc1ccc(Nc2cc(C)c(C#N)c3nc4ccccc4n23)cc1 | 8 | 93
CC(Oc1ccccc1)C(=O)Nc1scc2c1c(=O)oc1ccccc12 (centres undefined) | 9 | 81
COc1ccc(-c2nnn(CC(=O)N(c3ccccc3)C(C(=O)NC3CCCC3)c3ccco3)n2)cc1 (centres undefined) | 17 | 48*
CON(C)S(=O)(=O)c1cc(C(=O)OC(C)C(=O)Nc2ccc(N3CCOCC3)cc2)ccc1Cl (centres undefined) | 6 | 102
Clc1ccc(C(Cn2ccnc2)OCc2csc3c(Cl)cccc23)c(Cl)c1 (centres undefined) | x | 0.9*
COc1ccc(CN=Cc2cc(Cl)cc(Cl)c2O)cc1 | x | 103
Cc1nc2c(C(=O)NCCc3ccc(Cl)cc3)c[nH]n2c(=O)c1Cc1ccccc1F | x | 1.1*
NC(=S)N1CCCC1 | 70 | 94
FC(F)Oc1ccc(N=C=S)cc1 | -3 | 92
Cc1ccc(OCC(=O)Nc2cccc3ccc(C)nc23)c(C)c1 | x | 99
CN1/C(=C/C=C(C#N)C#N)C=Cc2ccccc21 | -50 | 76
Cc1nc2c(C(=O)NCc3ccccc3Cl)cnn2c(C)c1Cc1ccccc1 | x | 115
CC(N=c1ccccn1C(=O)Nc1ccc(Cl)c(Cl)c1)c1ccco1 (centres undefined) | 14 | -0.8*
CN1CCC(N(C)C2CCN(Cc3ccccc3)CC2)CC1 | 7 | 96
CC1CN(Cn2nc(-c3cccc(S(=O)(=O)N(C)C)c3)n(-c3ccc(F)cc3)c2=S)CC(C)O1 (centres undefined) | -12 | 107
c1cncc(-c2nc(Nc3ccc4c(c3)OCO4)c3ccccc3n2)c1 | 1 | 46
FC(F)(F)c1cc(-c2ccccc2)nc(N2CCCC2)n1 | 3 | 102
CCCCS(=O)(=O)c1oc(-c2ccc(F)cc2)nc1S(=O)(=O)c1ccccc1 | x | 1.6*
